# Laboratory results as given in PubChem BioAssay AID880 (National Center for Advancing Translational Sciences (NCATS), 2007).
# “And” between values parts separate entries of the source, which are not always exact repeats. Identical values can stand only once. Hit rate of the full screen: of about 230,000 compounds, about 1,000 (0.43%) were called active. Many of the other results were omitted from the sample, so actives are more common in it than they were. Unmarked numbers belong to inactive results. Calls come from the whole dose curve; as a rule, active = well fitted inhibition curve with a large enough effect (not every such curve was filed as active); inactive = no such curve, though single readings can be large or run the other way.
# Biological target: Guanine nucleotide-binding protein G(i) subunit alpha-1 (Homo sapiens) (UniProt P63096)
# Experiment: qHTS Assay for Inhibitors of RGS12 GoLoco Motif Activity (Red Fluorophore); note: nearly all actives have a fitted effect of over 30% in size
# Details: Gai1:RGS12 GoLoco peptide FP, rhodamine, 10 min; series mostly up to 61.6 µM; activity, negative = inhibition: at the top concentration
# Excerpt: Assay Submitter: Siderovski, David P, University of North Carolina at Chapel Hill
# Screening Center PI: Austin, C.P.
# Screening Center: NIH Chemical Genomics Center [NCGC]
# G-protein-coupled receptors (GPCRs) are major targets for drug discovery. The regulator of G-protein signaling (RGS)-protein family has important roles in GPCR signal transduction. RGS proteins contain a conserved RGS-box, which is often accompanied by other signaling regulatory elements. RGS proteins accelerate the deactivation of G proteins to reduce GPCR signaling; however, some also have an effector function and transmit signals. Combining GPCR agonists with RGS inhibitors should potentiate responses, and could markedly increase the agonist's regional specificity. The diversity of RGS proteins with highly localized and dynamically regulated distributions in brain makes them attractive targets for pharmacotherapy of central nervous system disorders. […] A complex of Gai1 and fluorescently labeled G-alpha-binding peptide (the "GoLoco motif") derived from RGS12 is incubated with library members. Inhibitors of the binding are detected by a decrease in the fluorescence polarization (FP) of the fluorophore. Protein was supplied by Prof. David Siderovski, University of North Carolina at Chapel Hill.
# Assay Buffer: 10 mM Tris-HCl, 150 mM NaCl, 0.1 mM GDP (prepared fresh), and 0.05% NP40 at pH 7.5.
# 15 nM Rhodamine labeled peptide/25 nM protein in columns 1, 2, 5 - 48. Titration of unlabeled peptide control ([H][…][NH2], custom synthesized and HPLC-purified by Tufts University Core Facility) from 20 mM, then 1:2 dilution, 16-point in duplicate, pin-transferred to column 2, rows 1 to 32. Column 1 is neutral.
# Rhodamine-labeled peptide (Rhodamine-[…]-NH2) was custom-synthesized and HPLC-purified by Invitrogen (Carlsbad, CA).
# Four uL of reagents were dispensed to 1536-well Greiner black solid-bottom plates. Compounds and controls (23 nL) were transferred via Kalypsys PinTool. The plates were incubated for 10 min at room temperature, and then read on ViewLux (Perkin-Elmer) High-throughput CCD imager using BODIPY for the rhodamine-labeled decapeptide probe. During dispense, reagent bottles were kept submerged into 4 deg C water bath and all liquid lines were covered with aluminum foil to minimize probe and protein degradation. All screening operations were performed on a Kalypsys robotic system (Kalypsys, Inc., San Diego, CA) containing one RX-130 and two RX-90 anthropomorphic robotic arms.
# % is set by controls: 0 for no effect and ±100 for the full control effect; potency is the fitted concentration of half-maximal effect.
# Guanine nucleotide-binding protein G(i) subunit alpha-1 (Homo sapiens), sequence (P63096 whole entry, looked up): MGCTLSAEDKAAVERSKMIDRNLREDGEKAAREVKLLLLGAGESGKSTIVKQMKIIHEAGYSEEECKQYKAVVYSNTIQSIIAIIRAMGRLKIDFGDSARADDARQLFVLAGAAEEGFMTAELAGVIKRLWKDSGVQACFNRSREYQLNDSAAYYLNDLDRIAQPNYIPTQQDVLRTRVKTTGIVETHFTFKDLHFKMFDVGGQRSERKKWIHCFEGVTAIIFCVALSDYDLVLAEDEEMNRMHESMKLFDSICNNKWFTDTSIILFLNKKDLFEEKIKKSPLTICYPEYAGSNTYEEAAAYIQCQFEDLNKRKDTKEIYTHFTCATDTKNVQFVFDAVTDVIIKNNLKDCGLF
Compound,"activity, negative = inhibition",Potency
Cc1cccc(-n2c(=O)c3c(C)c(C)sc3n(CC(N)=O)c2=O)c1,-2.7%,–
O=C(CCCNS(=O)(=O)c1cccc2nsnc12)NCCN1CCN(c2ccccc2F)CC1,-6.83%,–
O=C(CSc1nc2ccccc2s1)Nc1ccc(C(=O)O)cc1,16.3%,–
CCOC(=O)c1cnc2[nH]c3ccccc3n2c1=O,10.1%,–
O=C(NCc1ccccn1)c1c(O)c2c([nH]c1=O)CCCC2,-0.895%,–
O=C(/C=C/NCc1ccc(F)cc1)c1ccccc1,-3.93%,–
CC(Oc1ccc(-c2ccccc2)c(F)c1)c1ccn(S(=O)(=O)c2cccc3ccccc23)n1 (stereo unspecified),-2.65%,–
CCc1nnc(NC(=O)c2c(O)c3c([nH]c2=O)CCCC3)s1,-2.64%,–
Cc1nc2c(c(=O)n1Cc1ccco1)c1nc3ccccc3nc1n2Cc1ccccc1,25.4%,–
Cc1nc(-c2ccccc2)sc1C(=O)/C=C/N(C)C,8.99%,–
NC(=O)c1sc(-c2ccsc2)cc1N,-2.74%,–
Cc1ccnc(SCC(N)=O)n1,8.28%,–
O=C(Nc1cccc(F)c1)N1CCC2(CC1)CCN(S(=O)(=O)c1ccccc1)CC2,8.81%,–
CC/C=C\C/C=C\C/C=C\C/C=C\C/C=C\C/C=C\CCC(=O)NCCc1ccc(O)c(O)c1,3.48%,–
CC(=O)OC1C([N+]2(C)CCCCC2)C[C@H]2C3CC[C@H]4C[C@H](OC(C)=O)C([N+]5(C)CCCCC5)CC4(C)C3CCC12C (stereo partly specified),4.19%,–
CN(C)/C(CN1CCCCC1)=C1\N=C(c2ccccc2)OC1=O,-2.52%,–
O=C(c1ccc(F)cc1)N1CCCC(c2nc(-c3cccs3)no2)C1 (stereo unspecified),-1.92%,–
CN(C)C(=O)c1nc2ccc(Cl)cn2c1CNCc1cccc(OC(F)(F)F)c1,9.02%,–
COc1ncnc2c1N=C1CC(C)(C)CC(N)=C1S2,–,25.1 µM (active)
C=C(C(C)=O)C(O)c1ccc([N+](=O)[O-])cc1 (stereo unspecified),-2.53%,–
CC1(C)CC(N2CCN(C(c3ccccc3)c3ccccc3)CC2)=CC(=[N+]2CCCCC2)C1,–,17.8 µM (active)

Compound,"activity, negative = inhibition",Potency
CC(O)COc1ccccc1 (stereo unspecified),3.23%,–
CCCCCCCC[n+]1cccc(C(=O)N2c3c(nc(N)[nH]c3=O)NC(C)C2C)c1 (stereo unspecified),–,11.2 µM (active)
C[n+]1ccc(/C=C/c2c[nH]c3ccccc23)cc1,–,0.562 µM (active)
Cc1ccnc(Nc2nc3ccccc3s2)n1,4.81%,–
C[C@]12CC[C@@H]3c4ccc(O)cc4C[C@@H](CCCCCCCCCS(=O)CCCC(F)(F)C(F)(F)F)C3[C@@H]1CC[C@@H]2O (stereo partly specified),-1.93%,–
Cn1nc(C(F)(F)F)cc1C(=O)O,-5.27%,–
Nc1ccc2c3c(cccc13)C(=O)NC2=O,–,3.16 µM (active) and 20 µM (active)
O=[N+]([O-])c1ccc(N2CCN(CC(O)COc3ccccc3)CC2)cc1 (stereo unspecified),-3.92%,–
C/C(=N\NC(=S)NC1CCCCC1)c1ccc(C)o1,-0.165%,–
CCOc1ccc(N=NS(=O)(=O)O)cc1,-17.6% [at 14.2 µM],–
COC(=O)c1sc(=S)n(-c2ccccc2)c1N,-8.96%,–
CC(N)(C(=O)O)c1ccc(-c2nn[nH]n2)cc1 (stereo unspecified),3.74%,–
COc1ccc(S(=O)(=O)N2CN(CCc3ccc(OC)c(OC)c3)c3nc4ccccc4nc32)cc1,6.37%,–
Cc1nn(-c2cc(Cl)ccc2N)c(=O)c2ccccc12,-13.2%,–
OCC(CO)NC1C[C@](O)(CO)[C@@H](O)[C@H](O)[C@H]1O (stereo partly specified),4.17%,–
CC(=O)[C@H](C(c1ccccc1)N1CCOCC1)N1CCOCC1 (stereo partly specified),-7.72% [at 14.2 µM],–
O=C1C=CC(=O)N1c1ccc(N2CCCCC2)cc1,–,5.01 µM (active)
CCOC(=O)N1CCC(N(CCOC)C(=O)Nc2ccc(C)c(C)c2)CC1,-6.31%,–
O=C(Nc1ccc(N2CCOCC2)cc1)c1ccc(-c2ccccc2[N+](=O)[O-])o1,–,inactive
CCOC(=O)C1=C(C(=O)OCC)C(C(=O)OCC)N(S(=O)(=O)C(F)(F)F)c2ccccc21 (stereo unspecified),7.48%,–
O=C(Nc1ccc(O)cc1)c1ccccc1O,0.336%,–

Compound,"activity, negative = inhibition",Potency
O=C(c1ccccc1)c1ccc(OCC(O)CN2CCCC2)cc1 (stereo unspecified),0.574%,–
O=C(c1ccncc1)N1CCN(c2ccc3ccccc3n2)CC1,-3.32%,–
Cc1cccc(N2C(=O)SC(SC(=Nc3ccccc3)Nc3ccccc3)C2=O)c1 (stereo unspecified),-0.129%,–
CCc1ccc(-n2c(SCc3cc(=O)n4cc(Br)ccc4n3)nc3[nH]ncc3c2=O)cc1,9%,–
COc1ccc2c(-c3ccccc3)cc(SCC(=O)N(C)C3CCS(=O)(=O)C3)nc2c1 (stereo unspecified),-0.0537%,–
CN(C)c1nc(=Nc2cccc(Cl)c2)ss1,-0.735%,–
Cc1cccc(Br)c1,0.712%,–
N#C/C(=C/c1ccc(N2CCCCC2)o1)C(=O)NCCc1c[nH]c2ccccc12,–,inactive
NC1CCN(O)C1=O (stereo unspecified),7.53%,–
O=C1OCCN1C(=O)[C@H]1[C@H](c2ccc(Cl)cc2)C(c2cccc(Cl)c2)=NN1c1ccc(Br)cc1,7.07%,–
COc1ccc(CC(=O)N2N=C(C)CC2(O)C(F)(F)F)cc1 (stereo unspecified),–,inactive
N#C/C(=C\c1ccc(-c2cccc([N+](=O)[O-])c2)o1)C(=O)NCCN1CCOCC1,3.44%,–
COCCNC(=O)/C(C#N)=C/c1nc(N(C)C)n(-c2ccc(F)cc2)c1Cl,-2.69%,–
COCCOC(=O)c1sc(=S)n(CCOC)c1N,–,12.6 µM (active)
Cn1c(=O)n(Cc2ccco2)c(=N)c2c3c(sc21)CCCC3,4.71%,–
CCOc1ccc(C(O)Cn2c(=N)n(CCN3CCCCC3)c3ccccc32)cc1 (stereo unspecified),9.41%,–
S=C(Nc1cccc(Br)c1)N1CCn2cccc2C1c1cccnc1 (stereo unspecified),5.93%,–
CCOC(=O)c1c(N)sc(C(C)=O)c1C,5.69%,–
Cc1ccc(C(=O)N/C(=C/c2ccco2)C(=O)NCCc2c[nH]c3ccccc23)cc1C,12.3%,–
